{"source": "PubChem BioAssay AID1508623", "about": "(National Center for Advancing Translational Sciences (NCATS), 2021)", "note": "Screen size: about 48,000 compounds; about 450 (0.94%) were called active. Entries that show only a call come without a potency. Not shown: some 19% with an inconclusive outcome. The call rests on the fitted dose curve; in most records, active means well fitted inhibition curve with a large enough effect; inconclusive means small, poorly fitted or top-dose-only effect; inactive means no such curve, though single readings can be large or run the other way. For the sample, actives were picked, then their nearest neighbours and some compounds at random. Potency means the concentration at half of the fitted maximal effect."}
{"assay": "Primary qHTS for Identification of Small Molecule Inhibitors of Huntingtin Promoter Activity; further: nearly all actives have a fitted effect of over 50% in size", "conditions": "HEK293 HTT promoter firefly luciferase reporter (activity 0% = vehicle and -100% = no light), 24 h; series mostly up to 57.5 µM", "text": "Assay Provider: Russell L. Margolis M.D.\nDepartment Neurology, Johns Hopkins University School of Medicine, Baltimore, MD\nHuntington's Disease (HD) is a neurodegenerative disorder caused by a CAG repeat expansion in exon 1 of huntingtin (HTT). While there are currently no disease-modifying treatments for HD, recent efforts have focused on development of nucleotide-based therapeutics to lower HTT expression. As an alternative to siRNA or oligonucleotide methods, we hypothesized that suppression of HTT expression might be accomplished by small molecules that either (1) directly decrease HTT expression by suppressing HTT promoter activity or (2) indirectly decrease HTT expression by increasing the promoter activity of HTT-AS, the gene antisense to HTT that appears to inhibit expression of HTT.\nWe developed and employed a high throughput screen for modifiers of HTT and HTT-AS promoter activity using luminescent reporter HEK293 cells; of the 52,041 compounds tested, we identified 898 replicable hits. We used a rigorous stepwise approach to assess compound toxicity and the capacity of the compounds to specifically lower huntingtin protein in 5 different cell lines, including HEK293 cells, HD lymphoblastoid cells, mouse primary neurons, HD iPSCs differentiated into cortical-like neurons, and HD hESCs. We found no compounds which were able to lower huntingtin without lowering cell viability in all assays, though the potential efficacy of a few compounds at non-toxic doses could not be excluded.\nSEQUENCE No. (1, 2, 3, etc.); […] (e.g., Cells, Incubation, Reagent, etc.); VALUE and DESCRIPTION.\n1; Reagent; 4 uL; 2,500 Hek293 luciferase reporter cells per wells\n3; Compound; 23 nL; Control inhibitor / compound library\n5; Reagent; 2.5 uL; Firefly Luc reagent; Dual-Glo Luciferase Reporter Assay System (Promega)\n6; Time; 10 min; room temperature incubation\n7; Detection; Luminescence; FLuc\nNOTES (numbers refer to sequence above)\n1; High-throughput screening, measuring luminescence from a Hek293 luciferase reporter, was performed in 1,536 well white-walled tissue-culture treated plates. 2,500 cells were plated in 4 µL of Opti-MEM per well using a Multidrop Combi Reagent Dispenser (ThermoFisher).\n2; Assay plates were cultured for 24 hours.\n3; Control inhibitor (PTC124; final concentration of 50 uM) and compound library (at final concentrations of 460 nM - 57.5 uM) were added to the assay plate using the Kalypsis Pintool Robotic System equipped with 1536 pinheads.\n4; Cells were then incubated for 24 hours at 37 degrees C prior to luminescence measurements.\n5; In all cases, luminescence was measured using the Dual-Glo Luciferase Reporter Assay System (Promega) following the manufacturer's instructions.\n6; Room temperature incubation.\n7; Luminescence signal was obtained using the PerkinElmer ViewLux plate reader. Results were normalized to vehicle control (0% activity) and zero RLU (-100% activity)."}
{"smiles": "COc1ccc(OC)c2sc(N3CCN(C(=O)C4COc5ccccc5O4)CC3)nc12", "note": "(stereo unspecified)", "Potency": "inactive"}
{"smiles": "CCOC(=O)C1CCN(C(c2ccc(F)cc2)c2sc3nc(-c4ccco4)nn3c2O)CC1", "note": "(stereo unspecified)", "Potency": "inactive"}
{"smiles": "O=C(c1ccc(Cl)cc1)n1nc(-c2cccnc2)nc1NCc1ccc(F)cc1", "Potency": "inactive"}
{"smiles": "Cc1ccccc1CS(=O)(=O)CC1Nc2ccc(C(=O)NCc3ccc(Cl)cc3)cc2NC1=O", "note": "(stereo unspecified)", "Potency": "inactive"}
{"smiles": "CCOC(=O)c1oc2ccc(S(=O)(=O)n3nc(-c4ccccc4OC)cc3N)cc2c1C", "Potency": "12.6 µM (active)"}
{"smiles": "COc1cc(NS(=O)(=O)c2cccs2)cc(OC)c1", "Potency": "inactive"}
{"smiles": "COC(=O)CSc1ccc2nnc(CCNS(=O)(=O)c3ccc(C)cc3)n2n1", "Potency": "inactive"}
{"smiles": "Cc1c(Cl)cccc1NC(=O)c1noc2c1CCCC2", "Potency": "inactive"}
{"smiles": "O=C(NCc1ccccc1)c1ccc2c(c1)nc1n2CCCCC1", "Potency": "inactive"}
{"smiles": "CCc1ccc(NC(=O)CN2C(=O)CCSc3ccc(S(=O)(=O)N4CCCC4)cc32)cc1", "Potency": "inactive"}
{"smiles": "COc1ccc(NC(=O)c2ccco2)cc1NC(=O)COc1ccc(C)c(C)c1", "Potency": "inactive"}
{"smiles": "O=C(NCc1cccnc1)C(=O)NCC(c1cccnc1)N1CCN(c2ccccc2)CC1", "note": "(stereo unspecified)", "Potency": "inactive"}
{"smiles": "CC1CN(C(=O)N2CCC(C(=O)NCc3ccco3)CC2)c2cc(Cl)ccc2O1", "note": "(stereo unspecified)", "Potency": "inactive"}
{"smiles": "CCc1nn(CC(=O)NCC(C)c2ccccc2)c(=O)c2cc3occc3n12", "note": "(stereo unspecified)", "Potency": "inactive"}
{"smiles": "CN(C(=O)CN1C(=O)CCSc2ccc(S(=O)(=O)N3CCCC3)cc21)c1ccccc1", "Potency": "inactive"}
{"smiles": "Cc1ccc2nc(-c3ccc(C)c(NC(=O)Cc4ccccc4)c3)oc2c1", "Potency": "12.6 µM (active)"}
{"smiles": "Cc1ccc(S(=O)(=O)n2nc(C)c(S(=O)(=O)N3CCCCCC3)c2C)cc1", "Potency": "inactive"}
{"smiles": "COC(=O)c1ccccc1NC(=O)c1cnn(-c2ccc(F)cc2)c1-n1cccc1", "Potency": "inactive"}
{"smiles": "CCOC(=O)N1CCc2c(sc(NCc3cccc(F)c3)c2C(=O)Nc2ccccc2OCC)C1", "Potency": "inactive"}
{"smiles": "CCCCNC(=O)CSc1nc2cc3c(cc2c(=O)n1CCCCCC(=O)NCc1ccc2c(c1)OCO2)OCO3", "Potency": "inactive"}
{"smiles": "Cc1ccc(C)n1-c1nnc(N2CCC(C(=O)NCc3ccc(F)cc3)CC2)s1", "Potency": "inactive"}
{"smiles": "COc1ccc(Cn2ccn(Cc3cccc(OC)c3)c(=O)c2=O)cc1", "Potency": "inactive"}
{"smiles": "O=C(Cn1cnc2c(oc3ccccc32)c1=O)Nc1ccc(OC(F)(F)F)cc1", "Potency": "inactive"}
{"smiles": "Cc1cc(-c2ccc(C)c(S(=O)(=O)N3c4ccccc4CC3C)c2)on1", "note": "(stereo unspecified)", "Potency": "14.1 µM (active)"}
{"smiles": "COc1ccccc1CNC(=O)C(=O)NCC(c1cccs1)S(=O)(=O)c1cccs1", "note": "(stereo unspecified)", "Potency": "inactive"}
{"smiles": "CCOc1ccc(C2CC(=O)c3c([nH]c(C(=O)OCc4ccccc4)c3C)C2)cc1", "note": "(stereo unspecified)", "Potency": "inactive"}
{"smiles": "CCC(=O)Nc1c(C(=O)N2CCN(c3ccc(F)cc3)CC2)oc2ccccc12", "Potency": "inactive"}
{"smiles": "CCOc1ccc2nc(N3CCC(C(=O)Nc4cc(C)ccc4C)CC3)sc2c1", "Potency": "inactive"}
{"smiles": "CCc1ccc(CN(Cc2ccco2)C(=O)COc2ccc(Cl)c(C)c2)cc1", "Potency": "inactive"}
{"smiles": "CCc1ccccc1NC(=O)c1ccc2c(c1)CCN2S(C)(=O)=O", "Potency": "inactive"}
{"smiles": "Cc1ccc(CCNC(=O)Cn2c(-c3cccs3)cc3cc(F)ccc32)cc1", "Potency": "inactive"}
{"smiles": "Cc1ccc(Nc2ccc3cc(S(=O)(=O)N4CCCCC4)ccc3n2)cc1F", "Potency": "inactive"}
{"smiles": "Cc1ccc(NC(=O)C2CCN(S(=O)(=O)c3cc(-c4noc(C)n4)ccc3C)CC2)c(C)c1", "Potency": "11.2 µM (active)"}
{"smiles": "CCOC(=O)c1ccccc1NC(=O)CCc1c(C)nc2c(c1C)c(=O)n(C)c(=O)n2C", "Potency": "inactive"}
{"smiles": "CCc1ccccc1NC(=O)Cn1c(=O)n(CC2CCC(C(=O)NCCc3ccccc3)CC2)c(=O)c2ccccc21", "note": "(stereo unspecified)", "Potency": "inactive"}
{"smiles": "CCCCC(=O)OC1=CN(Cc2ccccc2)S(=O)(=O)c2ccccc21", "Potency": "inactive"}
{"smiles": "COc1cccc(NC(=O)Cn2c(=O)cc(C)c3c(C)nn(-c4cccc(F)c4)c32)c1", "Potency": "inactive"}
{"smiles": "COc1ccc(CCNC(=O)c2ccc3c(c2)sc2nc(-c4ccc(C)cc4)cn23)cc1OC", "Potency": "inactive"}
{"smiles": "CCOc1cccc2sc(N3CCN(C(=O)C4CC4)CC3)nc12", "Potency": "inactive"}
{"smiles": "CCc1ccc2oc(-c3ccc(C)c(NC(=O)/C=C/c4ccco4)c3)nc2c1", "Potency": "inactive"}
{"smiles": "COc1ccc(Br)cc1C1CC(=O)Nc2c1c(C)nn2-c1nc(C)cc(C)n1", "note": "(stereo unspecified)", "Potency": "inactive"}
{"smiles": "CCOc1ccc(C(NC(=O)c2cc(OC)c(OC)c(OC)c2)c2cc(Cl)c3cccnc3c2O)cc1", "note": "(stereo unspecified)", "Potency": "3.55 µM (active)"}
{"smiles": "Cc1ccc(-c2nn(CCC(=O)Nc3ccc(OC(F)(F)F)cc3)c(=O)c3ccccc23)cc1", "Potency": "inactive"}
{"smiles": "CCNC(=O)CC1C(=O)N(c2ccc(F)cc2)C(=O)N1Cc1ccc(C)cc1", "note": "(stereo unspecified)", "Potency": "inactive"}
{"smiles": "O=C1NC(=O)C(=Cc2cccc(C(F)(F)F)c2)S1", "Potency": "inactive"}
{"smiles": "CC(=O)Nc1cccc(NC(=O)CSc2cn(CC(=O)N3CCCC3)c3ccccc23)c1", "Potency": "inactive"}
{"smiles": "CCN(CCCNC(=O)Cn1ncc2c([nH]c3ccccc32)c1=O)c1cccc(C)c1", "Potency": "inactive"}
{"smiles": "CCOc1cccc(CC(=O)N2CCc3c([nH]c4ccccc34)C2c2ccc(F)cc2)c1OCC", "note": "(stereo unspecified)", "Potency": "inactive"}
{"smiles": "COc1ccc(-c2noc(CSc3nc4ccc(C)cc4[nH]3)n2)cc1", "Potency": "28.2 µM (active)"}
{"smiles": "CCc1cccc(CC)c1NC(=O)Cn1c(=O)c(-c2cc(C)ccc2NC(C)=O)nc2ccccc21", "Potency": "inactive"}
{"smiles": "CCN1CCN(CCCNC(=O)c2cnn(-c3ccc(C)cc3C)c2C2CCN(C(=O)OC(C)(C)C)CC2)CC1", "Potency": "inactive"}
{"smiles": "CC(C)NC(=O)C1CCC(Cn2c(=O)c3sccc3n(Cc3ccc(F)cc3)c2=O)CC1", "note": "(stereo unspecified)", "Potency": "inactive"}
{"smiles": "Cc1ccc(NC(=O)C(=O)NCC(c2cccnc2)N2CCOCC2)cc1", "note": "(stereo unspecified)", "Potency": "inactive"}
{"smiles": "CCOC(=O)c1cccc(NS(=O)(=O)c2cc(-c3cnc(C)o3)ccc2OC)c1", "Potency": "inactive"}
{"smiles": "CCCCN(CC)CCCNC(=O)c1nn(C)c2c1CS(=O)(=O)c1ccccc1-2", "Potency": "inactive"}
{"smiles": "Cc1ccc(CCNC(=O)c2ccc(CS(=O)(=O)Cc3cccc(C)c3)o2)cc1", "Potency": "inactive"}
{"smiles": "CCC(=O)Nc1cccc(-c2nc3cc(C)ccc3o2)c1", "Potency": "inactive"}
{"smiles": "COc1cccc(-c2n[nH]c3c2C(c2cccc(O)c2)N(C)C3=O)c1", "note": "(stereo unspecified)", "Potency": "inactive"}
{"smiles": "O=S(=O)(c1ccccc1)c1nc(-c2ccc(Cl)cc2Cl)oc1N1CCCCC1", "Potency": "inactive"}
{"smiles": "COc1cc(NS(=O)(=O)c2ccc3c(c2)OCC(C(=O)N2CCCC2)O3)cc(OC)c1", "note": "(stereo unspecified)", "Potency": "14.1 µM (active)"}
{"smiles": "COc1cc(-c2noc(-c3ccc(N4CCCC4)c([N+](=O)[O-])c3)n2)cc(OC)c1OC", "Potency": "inactive"}
{"smiles": "Cc1ccc2c(c1)N(C(=O)Nc1ccc(Br)cc1F)CCO2", "Potency": "inactive"}
{"smiles": "COc1ccc(OC)c(NC(=O)CSc2nc3ccccc3nc2N2CCCCC2)c1", "Potency": "inactive"}
{"smiles": "Cc1cc(C)cc(Nc2ncnc3onc(-c4ccc(F)cc4)c23)c1", "Potency": "inactive"}
{"smiles": "O=C(NCc1ccc(F)cc1)c1ccc2nc(N3CCCCC3)sc2c1", "Potency": "8.91 µM (active)"}
{"smiles": "Cc1cc(O)c(C(c2ccccc2)N2CCN(c3ccccc3F)CC2)c(=O)n1Cc1ccco1", "note": "(stereo unspecified)", "Potency": "inactive"}
